Among all 310,000 compounds or so, about 14,000 (4.5%) showed an effect of 50% or more. Effects have a minus sign here. The list comes from a sample in which strong results are over-represented; it also holds similar structures and randomly drawn compounds.
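Also: peak tail current of the secondary pulse compared with the same well before compound.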

For the test, the target named is human ether-à-go-go-related gene (hERG) potassium channel (human, UniProt Q12809). Kind of test: primary screen, population patch clamp on CHO cells stably expressing hERG; higher = less effect of the substance.
Sequence of human ether-à-go-go-related gene (hERG) potassium channel (Q12809 whole entry, looked up): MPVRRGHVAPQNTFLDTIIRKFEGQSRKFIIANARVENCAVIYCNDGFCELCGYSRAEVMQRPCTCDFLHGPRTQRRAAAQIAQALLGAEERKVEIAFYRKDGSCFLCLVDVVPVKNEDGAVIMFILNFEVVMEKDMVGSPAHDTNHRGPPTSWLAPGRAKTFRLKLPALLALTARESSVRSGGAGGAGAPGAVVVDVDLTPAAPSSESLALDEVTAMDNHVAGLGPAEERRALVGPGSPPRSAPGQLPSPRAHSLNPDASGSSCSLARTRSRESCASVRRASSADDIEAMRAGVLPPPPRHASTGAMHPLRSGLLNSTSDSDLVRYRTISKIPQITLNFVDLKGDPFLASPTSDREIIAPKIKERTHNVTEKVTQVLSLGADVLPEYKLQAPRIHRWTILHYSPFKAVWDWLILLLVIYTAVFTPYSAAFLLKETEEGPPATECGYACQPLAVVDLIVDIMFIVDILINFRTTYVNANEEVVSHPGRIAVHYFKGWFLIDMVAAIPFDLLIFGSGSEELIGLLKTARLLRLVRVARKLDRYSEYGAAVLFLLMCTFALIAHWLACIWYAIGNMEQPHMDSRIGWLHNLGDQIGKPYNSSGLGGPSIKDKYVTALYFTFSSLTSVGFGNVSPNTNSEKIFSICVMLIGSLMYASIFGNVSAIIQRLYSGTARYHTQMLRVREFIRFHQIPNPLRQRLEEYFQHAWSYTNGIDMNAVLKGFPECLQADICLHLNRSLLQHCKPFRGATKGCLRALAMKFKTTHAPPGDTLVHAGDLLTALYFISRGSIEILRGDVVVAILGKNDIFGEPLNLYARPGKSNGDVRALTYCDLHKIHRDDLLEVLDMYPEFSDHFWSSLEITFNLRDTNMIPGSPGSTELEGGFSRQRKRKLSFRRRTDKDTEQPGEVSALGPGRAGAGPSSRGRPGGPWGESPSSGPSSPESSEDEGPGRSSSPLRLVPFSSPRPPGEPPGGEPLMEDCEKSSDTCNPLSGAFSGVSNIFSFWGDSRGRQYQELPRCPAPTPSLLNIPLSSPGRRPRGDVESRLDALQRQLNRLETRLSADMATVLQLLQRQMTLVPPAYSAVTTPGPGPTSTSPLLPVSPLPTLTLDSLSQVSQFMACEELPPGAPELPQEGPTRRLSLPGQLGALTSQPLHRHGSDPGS
As for `C[N+](C)(CC#Cc1ccccc1)CC(=O)c1ccccc1.[Br-]`, the “hERG current change (%, negative = inhibition) at 10uM” value was -13.5%.

Consider `COc1cnc(-c2ccccc2)nc1Oc1ccccc1C`, for which the “hERG current change (%, negative = inhibition) at 10uM” value was determined as -4.2%.

In the case of `CC(=O)N1CCc2cc(Br)cc(S(=O)(=O)N3CCN(c4ccccn4)CC3)c21`, the “hERG current change (%, negative = inhibition) at 10uM” value is on record as 10.7%. As for `Cc1cc(OCc2cccc(Cl)c2)c(C)cc1CN1CCOCC1`, the “hERG current change (%, negative = inhibition) at 10uM” value is 0.275%. Under `CC(C)OC(=O)CCC1(C(=O)O)CCC(=O)NC1` (centres unmarked) stands 7.55%; under `CN(C)CCCN(C(=O)c1ccc(S(=O)(=O)N2CCc3ccccc32)cc1)c1nc2c(Cl)cccc2s1.Cl`, -27.6%. On to `CCO.N#CC1=C(N)Oc2c(oc(CO)cc2=O)C1c1ccccc1[N+](=O)[O-]` (centres unmarked), for which the “hERG current change (%, negative = inhibition) at 10uM” value worked out at -1.44%. To `Nc1nc(CN2CCN(Cc3ccccc3)CC2)nc(Nc2ccccc2)n1` belongs -66.2%. As to `CC(NC(=O)Nc1ccc(Cl)cc1)C1CCCO1` (centres unmarked), the “hERG current change (%, negative = inhibition) at 10uM” value is recorded as 7.05%. To `CN1C2CCC1CC(OC(=O)c1ccc([N+](=O)[O-])cc1)C2` (centres unmarked) belongs -67.9%; to `COc1ccc(/C=C(\NC(=O)c2cccs2)C(=O)Nc2cccc3ccccc23)cc1OC`, -7.06%; to `Cc1cccc(-c2ocnc2C(=O)Nc2ccccc2C(=O)N2CCCC2)c1`, -37%. For `Cc1cc(C)c(C)c(S(=O)(=O)NCCCN2CCOCC2)c1C`, the “hERG current change (%, negative = inhibition) at 10uM” value came out at 13.6%. On to `CN1CCN(Cc2nc3ccccc3c(=O)n2Cc2nc(-c3ccc4ccccc4c3)cs2)CC1`, for which the “hERG current change (%, negative = inhibition) at 10uM” value was determined as -6.55%. To `Cc1c(/C(O)=C2/C(=O)C(=O)N(CCN3CCOCC3)C2c2cccs2)cnn1-c1ccccc1` (centres unmarked) belongs 13.6%; to `O=C(CN1CCN(c2ncc(C(F)(F)F)cc2Cl)CC1)N1CCN(c2ncc(C(F)(F)F)cc2Cl)CC1`, 11.7%. In the case of `CCCCC(C(=O)O)C(C)CC(=O)Nc1nncs1` (centres unmarked), the “hERG current change (%, negative = inhibition) at 10uM” value was 13.1%. To `COc1ccc(C2C(C(=O)N3CCN(c4ccccn4)CC3)CC(=O)N2c2ccc(OC)cc2)cc1` (centres unmarked) belongs -78.7%; to `COc1ccc(CCNC(=O)c2ccc3c(c2)NC(=O)C(CSCc2cc(C)ccc2C)N3)cc1OC` (centres unmarked), 12.2%; to `O=C(NCC1CCCO1)c1cc(-c2ccc(Cl)cc2Cl)on1` (centres unmarked), -9.68%. To `C=CC(C)(C)O[C@@H]1O[C@H](CO)[C@@H](O)[C@H](O)[C@H]1O` belongs 40.6%. Under `Cc1nnc(Nc2ccc3c(c2)ncn3C)c2ccccc12` stands 0.0649%. Turning to `O=C(Nc1cccc(F)c1)N1C2CCC1CC(O)(c1cccnc1)C2` (centres unmarked), the “hERG current change (%, negative = inhibition) at 10uM” value is 24.1%. To `Cc1nc2ccccc2n1C1CCN(C(=O)Nc2ccccc2)CC1` belongs -60.5%.

`CN1C2CCC1CC(OC(=O)c1c[nH]c3ccccc13)C2` (centres unmarked): the “hERG current change (%, negative = inhibition) at 10uM” value is given as -59.1%. Under `COC(=O)COc1ccc2occ(C(C)=O)c2c1` stands -3.74%; under `Cc1sc2ncnc(N3CCCCC3C)c2c1C` (centres unmarked), -13.6%.

As to `CCc1ccc(CN(C)C(=O)c2cc(=O)c3ccccc3o2)cc1`, the “hERG current change (%, negative = inhibition) at 10uM” value is -66.4%. To `CCOC(=O)C1(Cc2cccc(F)c2)CCN(CC2CC2)CC1` belongs -33.4%; to `Cn1c(NN)nc2sc3c(c2c1=O)CC(C)(C)OC3`, 9.89%; to `CC1CCCN(CCSc2ccc(Cl)cc2)C1.O=C(O)C(=O)O` (centres unmarked), -41.3%. Under `CCOC(=O)C1CCN(CCC(=O)Nc2ccccc2Cl)CC1.Cl` stands -19.3%.

Turning to `CCCOc1ccc(C(C)=O)cc1CSCCC#N`, the “hERG current change (%, negative = inhibition) at 10uM” value is given as -1.08%. To `Cl.OCCNc1nc(N2CCN(c3ccccc3)CC2)nc2ccccc12` belongs -74.6%; to `CCOc1ccc(S(=O)(=O)N(CC)CC(=O)NCc2cccnc2)cc1`, -38%. To `COc1ccc(C2/C=C\CN(C(=O)Nc3ccc(C(F)(F)F)cc3)CC(=O)N2Cc2ccc(F)cc2)cc1` (centres unmarked) belongs 6.55%. To `CC(=O)c1ccc(N2CCN(CC(=O)NCc3ccccc3)CC2)cc1` belongs -44.3%; to `CN1C(CC(O)c2ccccc2)CCCC1CC(O)c1ccccc1.Cl` (centres unmarked), -67.8%; to `CCOP(=O)(O)c1ccccc1OCCCCCOc1ccccc1P(=O)(O)OCC`, 14.5%. As for `O=C(NCc1ccco1)c1ccccc1Br`, the “hERG current change (%, negative = inhibition) at 10uM” value was 7.63%. Under `Cn1c(SCC(=O)NNC(=O)c2ccc(Br)cc2)nnc1-c1cccnc1` stands 25.6%. Under `CCCC(=O)NC(=S)N1CCN(c2ccc([N+](=O)[O-])cc2)CC1` stands -20.7%; under `CC1CCCCN1c1ncnc2ccccc12.Cl` (centres unmarked), -7.46%; under `Oc1ccccc1C1=Nc2ncnn2C(c2ccc(F)cc2)C1` (centres unmarked), -80.8%. Take `CC(C)Nc1nc(NC(C)(C)C)nc(Oc2ccc(=O)n(C)n2)n1`: the “hERG current change (%, negative = inhibition) at 10uM” value is on record as -15.3%. Regarding `CN(c1ccccc1)S(=O)(=O)c1ccc(Cl)c(C(=O)OCC(=O)NCc2ccco2)c1`, the “hERG current change (%, negative = inhibition) at 10uM” value is -25%.

On to `COc1ccc(O)c(C=Nc2cc(NC(C)=O)c(Cl)cc2Cl)c1`, for which the “hERG current change (%, negative = inhibition) at 10uM” value is reported as 2.95%. Under `COc1ccc(S(=O)(=O)N(CC(=O)Nc2ccc3c(c2)OCO3)c2ccccc2OC)cc1` stands 18.5%; under `O=C(COC(=O)CNC(=O)c1ccccc1F)Nc1ccc2[nH]c(=O)[nH]c2c1`, 10.2%. Take `Cl.NC(=NCc1ccccc1)c1cccc([N+](=O)[O-])c1`: the “hERG current change (%, negative = inhibition) at 10uM” value is -20%.

`O=C(Cn1c(=O)n(Cc2ccc(F)cc2)c(=O)c2ccccc21)NCC1CCCO1` (centres unmarked): the “hERG current change (%, negative = inhibition) at 10uM” value is reported as -2.66%.

In the case of `COCCn1cc(C(=O)c2ccccc2OCC(=O)Nc2cc(C)on2)cc(C#N)c1=O`, the “hERG current change (%, negative = inhibition) at 10uM” value was determined as 10.3%. With `COc1ccc(OC)c(C(c2nnnn2Cc2ccccc2)N2CCN(C)CC2)c1.Cl` (centres unmarked), the “hERG current change (%, negative = inhibition) at 10uM” value is 3.17%. Under `Cc1ccc(C(=O)N/C(=C\c2ccccc2)C(=O)OCc2ccccc2)cc1` stands -50.7%; under `O=C(Nc1ccc(N2CCN(C(=O)c3cccs3)CC2)cc1)c1cccc(F)c1`, -62.6%. Under `O=C(NCCNS(=O)(=O)c1ccccc1)c1ccc([N+](=O)[O-])cc1` stands -12%. Under `COC(=O)c1ccccc1NC(=O)NCc1ccccc1` stands -3.24%; under `OCCC1CN(Cc2cccc(-n3cccn3)c2)CCN1Cc1ccccc1` (centres unmarked), -44.8%; under `O=[N+]([O-])c1ccc(N2CCN(CCO)CC2)c2ncccc12`, -45.4%. As for `S=C(Nc1ccc(Cl)cc1)NC1CCN(Cc2ccccc2)CC1`, the “hERG current change (%, negative = inhibition) at 10uM” value is reported as -39.9%. To `CCOC(=O)N1CCN(CC(=O)Nc2ccc(C)c(Br)c2)CC1.Cl` belongs -16.1%; to `Cc1ccc2c(c1)sc(C)[n+]2CCCS(=O)(=O)[O-]`, 29.7%; to `CC1CCCN(CC(O)COCc2ccccc2)C1.Cl` (centres unmarked), -1.07%. Under `CCSc1ccccc1C(=O)N1CCN(c2ccc([N+](=O)[O-])cc2)CC1` stands -79.4%; under `COc1ccc(-c2nc3n(n2)C(c2ccncc2)C(C(N)=O)=C(C)N3)cc1` (centres unmarked), 0.391%; under `CCCCNCCCOc1cc(Cl)ccc1Cl.O=C(O)C(=O)O`, -54.3%. To `O=C1CC(c2ccc(F)cc2)CC(O)=C1C=NCCN1CCNCC1` (centres unmarked) belongs 6.09%; to `COc1ccc([C@H]2CC(=O)C=C(c3ccc4c(c3)OCO4)C2)cc1`, -22.9%; to `CC1(C)CC(NCc2ccccc2)CCO1.Cl` (centres unmarked), 5.1%. In the case of `COCC(=O)Nc1ccc(F)cc1`, the “hERG current change (%, negative = inhibition) at 10uM” value stood at 18.6%. Under `N=c1c2c(-c3ccccc3)c(-c3ccccc3)n(Cc3ccco3)c2ncn1Cc1ccccc1` stands -69.3%; under `Cn1nc(C(=O)NCc2ccc(F)cc2)c2c1-c1ccccc1S(=O)(=O)C2`, -44.9%. Under `CCOc1ccccc1C(=O)NC1CC2CCCC(C1)N2Cc1ccccc1` (centres unmarked) stands -54.5%; under `COc1cccc(-n2c(SCC(N)=O)nnc2-c2ccncc2)c1`, 16%.

For the compound `COC(=O)Cn1ncn2c(cc3oc(C)cc32)c1=O`, the “hERG current change (%, negative = inhibition) at 10uM” value is recorded as 13.1%. To `c1ccc(NC2=Nc3cccc4cccc2c34)cc1` belongs 1.71%. Under `Cc1cc(C)n2nc(SCC(=O)NC(=O)c3ccccc3Cl)nc2n1` stands 0.516%.

`COc1ccc(NC(=O)CSc2ccc3nnc(-c4cccnc4)n3n2)cc1OC`: the “hERG current change (%, negative = inhibition) at 10uM” value is listed as 1.17%. To `S=C(NCc1ccccc1)Nc1ccc(Cl)cc1` belongs -25.1%. To `Cl.NC(=NCCc1ccccc1)NC(=O)c1cc(Cl)ccc1O` belongs -2.39%; to `C=C(Cl)CSC(=S)N(CC)CC`, 12.1%; to `CC(C)C(=O)N(Cc1ccc2c(c1)OCO2)Cc1ccccn1.Cl`, -7.53%. To `CS(=O)(=O)c1ccccc1C(=O)N1CCN(Cc2ccccc2)CC1` belongs 23.7%; to `CCCCCC(=O)N1CCN(c2ccc(C(C)=O)cc2F)CC1`, -60.9%.

For the compound `CN(C)CCOc1ccccc1C(C)(C)C.O=C(O)C(=O)O`, the “hERG current change (%, negative = inhibition) at 10uM” value was 5.47%.

Turning to `COc1ccccc1NC(=O)CSc1c2c(nc3ccccc13)CCC2`, the “hERG current change (%, negative = inhibition) at 10uM” value is given as -26.3%.
